# Results from the supplement of paper PMC8728848.
# This excerpt belongs to a sample that is enriched for the strongest signals.
# B1: CBM13 2a (Mycobacterium tuberculosum), P64849 (protein)
# chain: DGPVQLKSRLGDVCLDAPSGSWFSPLVINPCNGTDFQRWNLTDDRQVESVAFPGECVNIGNALWARLQPCVNWISQHWTVQPDGLVKSDLDACLTVLGGPDPGTWVSTRWCDPNAPDQQWDSVPLEHHHHHH
# What was measured:
# Test in all cases: glycan array binding signal (z-score within array); higher = stronger binding
# Settings in all cases: glycan notation: IUPAC condensed, linker removed
# [1] = target: Fuc(a1-2)Gal(b1-4)GlcNAc
# How it was run: (§1)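 Glycan array data were curated from 3228 arrays in the Consortium for Functional Glycomics database and kept only where the protein sequence was available. Glycan names were converted to IUPAC-condensed notation, and columns mapping to the same glycan were averaged. The binding signal is a within-array Z-score, averaged across arrays of the same protein sequence at different concentrations or buffers and across linkers. Negative Z-scores can be read as non-binding.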
# [2] = target: Fuc(a1-2)Gal(b1-4)GlcNAc(b1-2)Man(a1-3)[Fuc(a1-2)Gal(b1-4)GlcNAc(b1-2)Man(a1-6)]Man(b1-4)GlcNAc(b1-4)[Fuc(a1-6)]GlcNAc
# How it was run: as §1
# [3] = target: Fuc(a1-2)Gal(b1-4)GlcNAc(b1-3)Gal(b1-4)GlcNAc
# How it was run: as §1
# [4] = target: Fuc(a1-2)[Gal(a1-3)]Gal
# How it was run: as §1
# [5] = target: Fuc(a1-2)[GalNAc(a1-3)]Gal(b1-4)GlcNAc(b1-6)GalNAc
# How it was run: as §1
# [6] = target: Fuc(a1-2)[GalNAc(a1-3)]Gal(b1-4)[Fuc(a1-3)]GlcNAc
# How it was run: as §1
# [7] = target: Fuc(a1-3)[GalNAc(b1-4)]GlcNAc
# How it was run: as §1
# [8] = target: Gal(a1-3)Gal(b1-3)GlcNAc(b1-3)GalNAc
# How it was run: as §1
# [9] = target: Gal(a1-3)Gal(b1-3)GlcNAc(b1-6)GalNAc
# How it was run: as §1
# [10] = target: Gal(a1-3)Gal(b1-4)GlcNAc(b1-2)Man(a1-3)[Gal(a1-3)Gal(b1-4)GlcNAc(b1-2)Man(a1-6)]Man(b1-4)GlcNAc(b1-4)GlcNAc
# How it was run: as §1
# [11] = target: Gal(a1-4)Gal(b1-4)GlcNAc(b1-3)Gal(b1-4)Glc
# How it was run: as §1
# [12] = target: Gal(b1-3)Gal(b1-4)GlcNAc
# How it was run: as §1
# [13] = target: Gal(b1-3)GalNAc(b1-4)Gal(b1-4)Glc
# How it was run: as §1
# [14] = target: Gal(b1-3)GlcNAc(b1-2)Man(a1-3)[GlcNAc(b1-4)][Gal(b1-3)GlcNAc(b1-2)Man(a1-6)]Man(b1-4)GlcNAc(b1-4)GlcNAc
# How it was run: as §1
# [15] = target: Gal(b1-3)GlcNAc(b1-6)Gal(b1-4)GlcNAc
# How it was run: as §1
# [16] = target: Gal(b1-3)[Fuc(a1-4)]GlcNAc(b1-3)Gal(b1-4)[Fuc(a1-3)]GlcNAc
# How it was run: as §1
# [17] = target: Gal(b1-4)GalNAc(b1-3)[Fuc(a1-2)]Gal(b1-4)GlcNAc
# How it was run: as §1
# [18] = target: Gal(b1-4)GlcNAc(b1-2)Man(a1-3)[Gal(b1-4)GlcNAc(b1-2)Man(a1-6)]Man(b1-4)GlcNAc(b1-4)[Fuc(a1-6)]GlcNAc
# How it was run: as §1
# [19] = target: Gal(b1-4)GlcNAc(b1-3)Gal(b1-3)GlcNAc
# How it was run: as §1
# [20] = target: Gal(b1-4)GlcNAc(b1-3)Gal(b1-4)GlcNAc(b1-2)Man(a1-3)[Gal(b1-4)GlcNAc(b1-3)Gal(b1-4)GlcNAc(b1-2)Man(a1-6)]Man(b1-4)GlcNAc(b1-4)GlcNAc
# How it was run: as §1
# [21] = target: Gal(b1-4)GlcNAc(b1-3)Gal(b1-4)GlcNAc(b1-3)Gal(b1-4)GlcNAc(b1-2)Man(a1-3)[Gal(b1-4)GlcNAc(b1-3)Gal(b1-4)GlcNAc(b1-3)Gal(b1-4)GlcNAc(b1-2)Man(a1-6)]Man(b1-4)GlcNAc(b1-4)GlcNAc
# How it was run: as §1
# [22] = target: Gal(b1-4)GlcNAc(b1-3)Gal(b1-4)GlcNAc(b1-3)GalNAc
# How it was run: as §1
# [23] = target: Gal(b1-4)GlcNAc(b1-3)Gal(b1-4)GlcNAc(b1-3)[Gal(b1-4)GlcNAc(b1-3)Gal(b1-4)GlcNAc(b1-6)]GalNAc
# How it was run: as §1
# [24] = target: Gal(b1-4)GlcNAc(b1-3)Gal(b1-4)GlcNAc(b1-6)[Gal(b1-3)]GalNAc
# How it was run: as §1
# [25] = target: Gal4S(b1-4)GlcNAc
# How it was run: as §1
# [26] = target: Gal6P(b1-4)GlcNAc
# How it was run: as §1
# [27] = target: GalNAc(b1-3)GalNAc
# How it was run: as §1
# [28] = target: GalNAc(b1-6)GalNAc
# How it was run: as §1
# [29] = target: GlcNAc(b1-2)[GlcNAc(b1-4)]Man(a1-3)[GlcNAc(b1-4)][GlcNAc(b1-2)[GlcNAc(b1-6)]Man(a1-6)]Man(b1-4)GlcNAc(b1-4)[Fuc(a1-6)]GlcNAc
# How it was run: as §1
# [30] = target: GlcNAc(b1-2)[GlcNAc(b1-6)]Man(a1-6)[GlcNAc(b1-2)Man(a1-3)]Man(b1-4)GlcNAc(b1-4)GlcNAc
# How it was run: as §1
# [31] = target: GlcNAc(b1-3)Gal(b1-4)GlcNAc(b1-3)Gal(b1-4)GlcNAc(b1-3)Gal(b1-4)GlcNAc(b1-3)Gal(b1-4)GlcNAc(b1-2)Man(a1-3)[GlcNAc(b1-3)Gal(b1-4)GlcNAc(b1-3)Gal(b1-4)GlcNAc(b1-3)Gal(b1-4)GlcNAc(b1-3)Gal(b1-4)GlcNAc(b1-2)Man(a1-6)]Man(b1-4)GlcNAc(b1-4)[Fuc(a1-6)]GlcNAc
# How it was run: as §1
# [32] = target: GlcNAc(b1-4)Gal(b1-4)GlcNAc
# How it was run: as §1
# [33] = target: GlcNAc(b1-4)GlcNAc(b1-4)GlcNAc(b1-4)GlcNAc(b1-4)GlcNAc
# How it was run: as §1
# [34] = target: GlcNAc6S(b1-3)Gal(b1-4)GlcNAc
# How it was run: as §1
# [35] = target: Man(a1-2)Man(a1-3)[Man(a1-2)Man(a1-6)]Man(a1-6)[Man(a1-2)Man(a1-2)Man(a1-3)]Man
# How it was run: as §1
# [36] = target: Man(a1-3)[Man(a1-6)]Man(a1-6)[Man(a1-2)Man(a1-3)]Man(b1-4)GlcNAc(b1-4)GlcNAc
# How it was run: as §1
# [37] = target: Neu5Ac(a2-3)Gal(b1-3)GalNAc6S
# How it was run: as §1
# [38] = target: Neu5Ac(a2-3)Gal(b1-3)GlcNAc(b1-2)Man(a1-3)[GlcNAc(b1-4)][Neu5Ac(a2-3)Gal(b1-3)GlcNAc(b1-2)Man(a1-6)]Man(b1-4)GlcNAc(b1-4)GlcNAc
# How it was run: as §1
# [39] = target: Neu5Ac(a2-3)Gal(b1-3)[Neu5Ac(a2-6)]GlcNAc(b1-3)[Fuc(a1-3)[Gal(b1-4)]GlcNAc(b1-6)]Gal(b1-4)Glc
# How it was run: as §1
# [40] = target: Neu5Ac(a2-3)Gal(b1-4)GlcNAc(b1-2)[Neu5Ac(a2-3)Gal(b1-4)GlcNAc(b1-2)]Man(a1-6)[Neu5Ac(a2-3)Gal(b1-4)GlcNAc(b1-2)Man(a1-3)][GlcNAc(b1-4)]Man(b1-4)GlcNAc(b1-4)GlcNAc
# How it was run: as §1
# [41] = target: Neu5Ac(a2-3)Gal(b1-4)GlcNAc(b1-2)[Neu5Ac(a2-3)Gal(b1-4)GlcNAc(b1-6)]Man(a1-6)[Neu5Ac(a2-3)Gal(b1-4)GlcNAc(b1-2)Man(a1-3)]Man(b1-4)GlcNAc(b1-4)GlcNAc
# How it was run: as §1
# [42] = target: Neu5Ac(a2-3)Gal(b1-4)GlcNAc(b1-3)Gal(b1-4)GlcNAc
# How it was run: as §1
# [43] = target: Neu5Ac(a2-3)Gal(b1-4)GlcNAc(b1-3)Gal(b1-4)GlcNAc(b1-2)Man(a1-3)[Neu5Ac(a2-3)Gal(b1-4)GlcNAc(b1-3)Gal(b1-4)GlcNAc(b1-2)Man(a1-6)]Man(b1-4)GlcNAc(b1-4)GlcNAc
# How it was run: as §1
# [44] = target: Neu5Ac(a2-3)Gal(b1-4)GlcNAc(b1-3)Gal(b1-4)GlcNAc(b1-3)Gal(b1-4)GlcNAc(b1-2)Man(a1-3)[Neu5Ac(a2-3)Gal(b1-4)GlcNAc(b1-3)Gal(b1-4)GlcNAc(b1-3)Gal(b1-4)GlcNAc(b1-2)Man(a1-6)]GalNAc
# How it was run: as §1
# [45] = target: Neu5Ac(a2-3)Gal6S(b1-4)[Fuc(a1-3)]GlcNAc
# How it was run: as §1
# [46] = target: Neu5Ac(a2-3)[GalNAc(b1-4)]Gal(b1-4)GlcNAc(b1-3)GalNAc
# How it was run: as §1
# [47] = target: Neu5Ac(a2-6)Gal(b1-4)GlcNAc(b1-2)Man(a1-3)Man(b1-4)GlcNAc(b1-4)GlcNAc
# How it was run: as §1
# [48] = target: Neu5Ac(a2-6)Gal(b1-4)GlcNAc(b1-3)Gal(b1-4)GlcNAc(b1-3)Gal(b1-4)GlcNAc(b1-2)Man(a1-3)[Neu5Ac(a2-6)Gal(b1-4)GlcNAc(b1-3)Gal(b1-4)GlcNAc(b1-3)Gal(b1-4)GlcNAc(b1-2)Man(a1-6)]GalNAc
# How it was run: as §1
# [49] = target: Neu5Ac(a2-6)Gal(b1-4)GlcNAc(b1-3)Gal(b1-4)GlcNAc(b1-3)[Neu5Ac(a2-6)Gal(b1-4)GlcNAc(b1-3)Gal(b1-4)GlcNAc(b1-6)]GalNAc
# How it was run: as §1
# [50] = target: Neu5Ac(a2-8)Neu5Ac(a2-3)Gal(b1-4)Glc
# How it was run: as §1
binder,measurement,setting,value
B1,glycan array binding signal (z-score),[1],-0.294
same,glycan array binding signal (z-score),[2],0.023
same,glycan array binding signal (z-score),[3],-0.362
same,glycan array binding signal (z-score),[4],-0.26
same,glycan array binding signal (z-score),[5],-0.303
same,glycan array binding signal (z-score),[6],0.434
same,glycan array binding signal (z-score),[7],-0.31
same,glycan array binding signal (z-score),[8],-0.132
same,glycan array binding signal (z-score),[9],-0.286
same,glycan array binding signal (z-score),[10],-0.178
same,glycan array binding signal (z-score),[11],-0.267
same,glycan array binding signal (z-score),[12],-0.121
same,glycan array binding signal (z-score),[13],-0.32
same,glycan array binding signal (z-score),[14],-0.203
same,glycan array binding signal (z-score),[15],-0.345
same,glycan array binding signal (z-score),[16],-0.184
same,glycan array binding signal (z-score),[17],-0.335
same,glycan array binding signal (z-score),[18],0.207
same,glycan array binding signal (z-score),[19],-0.187
same,glycan array binding signal (z-score),[20],3.82
same,glycan array binding signal (z-score),[21],3.22
same,glycan array binding signal (z-score),[22],6.08
same,glycan array binding signal (z-score),[23],4.69
same,glycan array binding signal (z-score),[24],5.73
same,glycan array binding signal (z-score),[25],-0.154
same,glycan array binding signal (z-score),[26],-0.708
same,glycan array binding signal (z-score),[27],-0.167
same,glycan array binding signal (z-score),[28],-0.3
same,glycan array binding signal (z-score),[29],-0.406
same,glycan array binding signal (z-score),[30],0.094
same,glycan array binding signal (z-score),[31],-0.169
same,glycan array binding signal (z-score),[32],-0.553
same,glycan array binding signal (z-score),[33],-0.213
same,glycan array binding signal (z-score),[34],-0.288
same,glycan array binding signal (z-score),[35],-0.338
same,glycan array binding signal (z-score),[36],6.51
same,glycan array binding signal (z-score),[37],-0.262
same,glycan array binding signal (z-score),[38],-0.103
same,glycan array binding signal (z-score),[39],-0.258
same,glycan array binding signal (z-score),[40],-0.048
same,glycan array binding signal (z-score),[41],-0.017
same,glycan array binding signal (z-score),[42],-0.249
same,glycan array binding signal (z-score),[43],7.02
same,glycan array binding signal (z-score),[44],9.05
same,glycan array binding signal (z-score),[45],-0.271
same,glycan array binding signal (z-score),[46],4.49
same,glycan array binding signal (z-score),[47],-0.031
same,glycan array binding signal (z-score),[48],4.67
same,glycan array binding signal (z-score),[49],8.64
same,glycan array binding signal (z-score),[50],-0.117
